Source: PubChem (National Center for Advancing Translational Sciences (NCATS))
This excerpt belongs to a sample that is enriched for hits.
KDM5B inhibitor – blocks human KDM5B histone demethylase activity; Q9UGL1; KDM5B demethylase, FDH-coupled NADH fluorescence (FDH is formaldehyde dehydrogenase); Potency, µM (top dose mostly 57.7 µM), hits mostly inhibitors; 2.6% of 220,000 active; AID 1347165; active = well fitted inhibition curve with a large enough effect; note: 0% is about no effect; nearly all actives have a fitted effect of over 70% in size
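Compound dilutions met 200 nM (final) KDM5BΔAP for 10 min at room temperature before substrate addition. The substrate mix held 12.5 µM H3K4me3 with cofactors 25 µM α-ketoglutarate and 50 µM Fe²⁺. NADH signal gain over 30 min defined activity.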
* marks the source's active call; other numbers are inactive results; i = inactive. Potency is the fitted concentration of half-maximal effect.

SMILES | KDM5B inhibitor
CN1/C(=C/C(=O)CSC(=S)N2CCCC2)C(C)(C)c2ccccc21 | i
Cc1nc(N2CCCC2)cc(N2CCN(C(=O)c3ccccc3C(F)(F)F)CC2)n1 | i
CCc1nn(-c2ccccc2)c(Oc2ccccc2OC)c1CCC(=O)NCCOC | i
Cc1ccc(CNC(=O)N2CCCC(C(F)(F)F)C2)cc1 (stereo not given) | i
Cc1ccc2[nH]c(C)c(CC(=O)NCc3ccco3)c2c1 | i
CCOc1cc(/C=C2\NC(=O)NC2=O)ccc1OCc1ccc(C(=O)O)cc1 | i
Oc1ccc2c(c1)Oc1ncn3nc(COc4ccccc4)nc3c1C2c1cccnc1 (stereo not given) | i
Cc1noc(C)c1CC(=O)N1CCC(c2nc(C3CCOCC3)no2)CC1 | i
COc1cccc(-c2cc(-c3ccccc3)nc3c(C)noc23)c1 | 31.6µM*
CCn1c(SCC(=O)c2ccc(Cl)s2)nnc1-c1ccccc1 | i
CCCN1CCN(CCNC(=O)c2cn3ccnc(-c4ccc(OC)cc4)c3n2)CC1 | 20µM*
COc1ccc(CC(=O)N2CCC(NS(=O)(=O)c3ccc(C)cc3)CC2)cc1 | i
Cc1ccccc1-n1nc(C)c(CCC(=O)NC(C)C)c1Oc1ccccc1 | i
Cc1cn2nc(C(=O)NC(C)c3ccccc3)cc2c(N2CCCC2)n1 (stereo not given) | i
CCc1ccc(N(CC(=O)Nc2ccccc2C(=O)NCC2CCCO2)S(C)(=O)=O)cc1 (stereo not given) | i
O=C(CN1CCN(C(=O)c2cc(-c3ccccc3)n[nH]2)CC1)N1CCCCC1 | i
COc1ccc(C(=O)N[C@@H]2CN(c3ncccn3)C[C@H]2CN(C)C)c(OC)n1 | 25.1µM*
CN1CCN(CCCNc2nccc(-c3ccccn3)n2)CC1 | 28.2µM*
Cc1nc(CC(=O)N2CCCC(c3ccc(C(=O)O)cc3)C2)cs1 (stereo not given) | i
CCc1noc(-c2cccn3c(CNC(=O)c4cc(F)ccc4F)nnc23)n1 | 28.2µM*
CN1CCN(CCNC(=O)c2ccc(-c3ccc(N4CCCCCC4)nc3)cc2)CC1 | 22.4µM*
COc1cccc(NC(=O)N(C[C@H]2O[C@H](Cc3cc(-c4ccccc4)on3)CC[C@@H]2O)C(=O)Nc2cccc(OC)c2)c1 | i
CC(C(=O)NCc1ccco1)N1CCN(CC(=O)NC2CC2)CC1 (stereo not given) | i
O=C(O)c1ccc(CN2CC[C@@H](c3ccc4c(c3)OCO4)[C@H](O)C2)cc1 | i
COc1cccc(N2CC(NC(=O)Nc3nc4c(C)cccc4s3)CC2=O)c1 (stereo not given) | i
SMILES | KDM5B inhibitor
CC(C)(O)CCc1cccc(C(=O)NCCCc2ccccn2)c1 | i
O=C(c1cc(-c2ccccc2)n[nH]1)N1CCc2c(nc3cc[nH]n3c2=O)C1 | 22.4µM*
COc1cc(-c2onc(C)c2C(=O)NCCc2cccs2)cc(OC)c1OC | 22.4µM*
CCC(=O)Nc1ccc(C2(C(=O)N3CCN(c4ccccc4)CC3)CCC2)cc1 | i
FC(F)(F)c1cccc(N2CCN(C(c3ccc(Br)cc3)c3nnc(-c4ccccc4)o3)CC2)c1 (stereo not given) | i
O=C(NCc1nnc2n1CCCCC2)c1nn(Cc2ccccc2)c(=O)c2ccccc12 | i
CS(=O)(=O)c1cccc(C(=O)NCc2coc(-c3cccs3)n2)c1 | i
Cc1ccc(C2c3[nH]c4ccccc4c3CCN2C(=O)c2ccccc2Br)cc1 (stereo not given) | i
COc1cccc(-c2nc(-c3ccc(F)cc3)cs2)c1 | i
COCCN(Cc1cnn(-c2ccccc2C)c1)CC1CC1 | i
CCC(C)NC(=O)Cc1csc2nc(C)c(-c3cc(C)n(-c4ccc(C)cc4C)n3)c(=O)n12 (stereo not given) | 28.2µM*
O=S(=O)(NCc1cn2ccsc2n1)c1ccccc1 | i
CN(Cc1ccc(C(=O)NCC(F)(F)F)cc1)C(=O)CCc1ccccc1 | i
COc1cccc(C(=O)NC2CCN(c3nnc4ccccn34)CC2)c1 | 28.2µM*
Cc1nc2ccccc2c(C)c1CC(=O)NCC(C)C | i
CCOc1ccc([C@H]2C3=C(C[C@H](c4ccc(OC)c(OC)c4)CC3=O)Nc3[nH][nH]c(=O)c32)cc1 | i
CCCN(CCC)S(=O)(=O)c1ccc(SCC(=O)OCC)c([N+](=O)[O-])c1 | i
CCN(C(=O)C(=O)c1c(C)n(C)c2ccccc12)c1ccccc1 | i
O=C(Nc1cccc(Cl)c1)Nc1ncc(Cl)cc1Cl | i
O=C(Cc1csc2nc(-c3ccc(Cl)cc3)cn12)NCCc1ccccc1 | i
O=C(CCc1ncc(-c2c(F)cccc2F)o1)NCCCN1CCOCC1 | i
COc1cc(-c2nc(-c3c(C)noc3C)cc3c2cc(C)n3C)ccn1 | i
CCN1CCN(c2ccc(S(=O)(=O)N(CC)CC)cc2NC(=O)c2ccc(F)cc2)CC1 | i
CCCCN1CCOc2ccc(C(=O)NCc3ccccc3F)cc2C1 | i
O=C(CC1CCCCC1)NCc1nnc2c(-c3nc(C4CC4)no3)cccn12 | 15.8µM*
